Molecules are shown by their SMILES. Inconclusive results are not listed. Unmarked numbers belong to inactive results. Calls of active or inactive are those of the source. Calls come from the whole dose curve; as a rule, active = well fitted activation curve with a large enough effect in the repeat runs; inconclusive = weak or mixed curves; inactive = flat fitted curve, though single readings scatter.
% is set by controls: 0 for no effect and ±100 for the full control effect; potency is the fitted concentration of half-maximal effect.

The assay can be described thus: A CellTox Green Cytotoxicity Assay to monitor cytotoxicity in HepG2 cells - 40 hour (AID 1224879). Note: nearly all actives have a fitted effect of over 40% in size. To be noted: CellTox Green fluorescence; series mostly up to 76.8 µM; cytotoxicity increase: at the top concentration. The source says: National Center for Advancing Translational Sciences [NCATS]
NIH Chemical Genomics Center [NCGC]
U.S. Environmental Protection Agency [EPA]
National Institutes of Environmental Health Sciences [NIEHS]
National Toxicology Program [NTP]
Cell-based models are critical for drug discovery. Determining the natural cytotoxic effects resulting from test compounds is an essential research activity. A CellTox Green Cytotoxicity Assay to monitor cytotoxicity in real time of continues cell culture during 40 hours of the compound treatment was used to screen Tox21 10K library compounds in HepG2 cells. CellTox Green Cytotoxicity Assay is a nonlytic, homogeneous, biofluorescent method to measure cytotoxicity in cell culture after experimental manipulation. The assay system uses a proprietary asymmetric cyanine dye that is excluded from viable cells but preferentially stains the dead cell's DNA. […] Viable cells produce no appreciable increases in fluorescence. Therefore, the fluorescence signal produced by the binding interaction with dead cell DNA is proportional to cytotoxicity.
The mixture of HepG2 cell suspension and reagents were dispensed at 600cells/6 ul/well in 1536-well tissue culture treated black solid bottom plates using a Multidrop dispenser. After the assay plates were incubated at a 37 C/5% CO2 incubator for 5 hours, 23 nL of compounds dissolved in DMSO, positive and negative controls was transferred to the assay plate by a pintool work station. The plates were incubated at 37 C for 40 hours. The fluorescence intensity were measured at 0h, 8h, 16h, 24h, 32h and 40h time points using ViewLux plate reader during compound treatment.
For `CCCCCCCCOC(=O)CCCCCCCCC(=O)OCCCCCCCC`, the “cytotoxicity increase” value is -11.2%. Same read-out and setting: the same measure for `O=Cc1ccc(F)c(Br)c1`: -5.66%; for `CCCNC(C)C(=O)Nc1c(C)csc1C(=O)OC` (stereo not given): -25.2% [at 35.3 µM]. Consider `C=CCCC=C`, for which the “cytotoxicity increase” value is -13.8%. `CCOc1ccc(NS(=O)(=O)c2ccc(N)cc2)nn1`: the “cytotoxicity increase” value is -11.3% [at 35.3 µM]. `CCNCCO`: the “cytotoxicity increase” value was 2.79%. Regarding `Cc1ccc(C=O)s1`, the Potency was 27.5 µM (active). With `Cc1c[nH]c(=S)[nH]c1=O`, the “cytotoxicity increase” value was 1.54%.

Consider `CC(=O)O[C@H]1CC[C@@]2(C)C(=CC[C@@H]3[C@@H]2CC[C@]2(C)C(C(C)=O)=CC[C@@H]32)C1`, for which the “cytotoxicity increase” value was 1.64% [at 35.3 µM].

`Cc1cc2nc(N)sc2cc1C`: the “cytotoxicity increase” value is 1.38%.

Take `NS(=O)(=O)c1cc(-c2nn[nH]n2)c(NCc2cccs2)cc1Cl`: the “cytotoxicity increase” value is 6.53% [at 35.3 µM]. Regarding `CC(CNC1CCCCC1)OC(=O)c1ccccc1` (stereo not given), the “cytotoxicity increase” value was -0.207% [at 35.3 µM]. `c1ccc(CN(CC2=NCCN2)c2ccccc2)cc1`: the “cytotoxicity increase” value is 12.9% [at 35.3 µM]. On the same count and under the same terms, for `CC(C)CCCCCCc1ccc(OCCOCCO)cc1` the value was -6.14%. In the case of `CCOC(=O)C(Br)c1ccccc1` (stereo not given), the “cytotoxicity increase” value was -2.48%. The same measure, in the same setting: for `O=C(O)CN(CCN(CC(=O)O)CC(=O)O)CCN(CC(=O)O)CC(=O)O` the value was 29.3% [at 15.8 µM]. Take `COc1cc2c(cc1N)oc1ccccc12`: the “cytotoxicity increase” value was -2.58%. For `CCOC(=O)CS`, the “cytotoxicity increase” value was -18.6%.

For the compound `O=C(C(Cl)Cl)N1CCOC12CCCCC2`, the “cytotoxicity increase” value was -14%. Take `CCOc1ccc2nc(N)sc2c1`: the “cytotoxicity increase” value is 1.76%. For `O=C(O[C@@H](C(=O)O)[C@@H](OC(=O)c1ccccc1)C(=O)O)c1ccccc1`, the “cytotoxicity increase” value is 5.27%. `CCCCCCCCCC/C=C/C#N`: the “cytotoxicity increase” value is 0.583%. The same measure, in the same setting: the same measure for `CC1CN(c2ccccc2)NC1=O` (stereo not given): -1.74%; for `CCCc1c2oc(C(=O)O)cc(=O)c2cc2c(=O)cc(C(=O)O)n(CC)c12`: 1.1% [at 35.3 µM]; for `CC(=O)Nc1ccc(C)c(Cl)c1`: -8.07%.

`NC(Cc1ccc(F)cc1)C(=O)O` (stereo not given): the cytotoxicity increase was 7.77% [at 6.97 µM].

For `CNCCC(Oc1ccccc1OC)c1ccccc1` (stereo not given), the “cytotoxicity increase” value was -0.901% [at 35.3 µM]. Same read-out and setting: the same measure for `Cc1ccsc1C(=CCCN1CCC[C@@H](C(=O)O)C1)c1sccc1C`: -3.7% [at 35.3 µM]. `O=c1[nH]c(=O)n([C@H]2C[C@H](O)[C@@H](CO)O2)cc1C(F)(F)F`: the Potency is 19 µM (active). With `CCOc1ccc(NC(N)=O)cc1`, the “cytotoxicity increase” value was -8.34%. `N#Cc1ccc(C(c2ccc(C#N)cc2)n2cncn2)cc1`: the “cytotoxicity increase” value is -4.1% [at 35.3 µM]. On the same count and under the same terms, the same measure for `Cc1ccc([N+](=O)[O-])cc1Cl`: 1.01%; for `N#CSCC(=O)O`: 0.27% [at 35.3 µM]; for `CC/C=C\CCOC(=O)CCCCC`: 18.6%. As to `O=C1N(c2ccccc2)c2ccccc2C1(Cc1ccncc1)Cc1ccncc1`, the “cytotoxicity increase” value is 5.63% [at 35.3 µM]. The same measure, in the same setting: for `C/C(=N\O)[C@@H](C)NCC(C)(C)CN[C@H](C)/C(C)=N/O` the value was -5.79% [at 35.3 µM]; for `CC1=C2[C@H](/C=C(\C)C(=O)O)CC[C@@H](C)[C@H]2CC1`, 16.1%; for `CC(C)NCC(O)COc1ccc(CCOCC2CC2)cc1` (stereo not given), 8.76% [at 35.3 µM]. For `CC(=O)N[C@@H](CC(C)C)C(=O)O`, the “cytotoxicity increase” value was 4.91% [at 35.3 µM]. Same read-out and setting: the same measure for `C[C@]12CCC(=O)C=C1CC[C@@H]1[C@@H]2CC[C@@]2(C)[C@H]1CC[C@]2(O)C(=O)CO`: -3.11% [at 35.3 µM].

These data come from PubChem BioAssay (Tox21).
